PubChem BioAssay (NCATS)
Records with an inconclusive call do not appear. Where a call stands in place of a potency, no number is given. Active and inactive are the calls of the source. Unless noted, calls come from the whole dose curve; as a rule, active = well fitted curve in the direction sought with a large enough effect in the repeat runs; inconclusive = weak or mixed curves; inactive = no such curve, though single readings can be large; an effect the other way counts as inactive or inconclusive.

target: Cytochrome P450 2D6 (Homo sapiens) (UniProt P10635); test: Cytochrome P450 family 2 subfamily D member 6 (CYP2D6) small molecule antagonists: luciferase biochemical (cell-free) qHTS assay (AID 1645840); details: P450-Glo CYP2D6 enzyme, luciferin luminescence, 1 h; series mostly up to 57.4 µM; note: nearly all actives have a fitted effect of over 55% in size; note: potency is the fitted concentration of half-maximal effect
Procedure, shortened: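 P450-Glo luminescent screen: recombinant CYP2D6 enzyme–proluciferin substrate mix preincubated with compound 10 min at room temperature, then NADPH regeneration added for 1 h at room temperature. Detection reagent added for 20 min; luciferin light read as relative luminescence units.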

Chain of Cytochrome P450 2D6 (Homo sapiens) (P10635 whole entry, looked up): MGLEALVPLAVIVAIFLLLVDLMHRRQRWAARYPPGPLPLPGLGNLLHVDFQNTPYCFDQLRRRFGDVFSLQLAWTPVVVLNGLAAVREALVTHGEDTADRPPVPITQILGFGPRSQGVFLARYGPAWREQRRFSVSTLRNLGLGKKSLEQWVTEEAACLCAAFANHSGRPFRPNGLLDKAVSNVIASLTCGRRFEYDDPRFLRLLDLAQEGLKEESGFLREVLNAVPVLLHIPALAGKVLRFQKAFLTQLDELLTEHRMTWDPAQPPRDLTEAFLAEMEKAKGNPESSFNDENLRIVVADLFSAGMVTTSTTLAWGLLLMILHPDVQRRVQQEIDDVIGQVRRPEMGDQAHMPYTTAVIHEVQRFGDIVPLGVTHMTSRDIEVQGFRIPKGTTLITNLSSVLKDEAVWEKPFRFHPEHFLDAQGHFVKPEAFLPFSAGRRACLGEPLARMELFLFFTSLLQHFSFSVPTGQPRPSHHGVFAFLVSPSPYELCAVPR

Question: With CC(Cc1ccccc1)NCCn1cnc2c1c(=O)n(C)c(=O)n2C (stereo unspecified) as the compound, how does the Potency read?
Answer: The Potency was 7.01 µM (active).

Question: With CC(C)(N)Cc1ccccc1Cl as the compound, how does the Potency read?
Answer: The Potency was 13.8 µM (active).

Question: Which Potency does the source give for COc1cc(CC(C)N)cc(OC)c1OC (stereo unspecified) here?
Answer: Its Potency is 30.6 µM (active).

Question: With COc1cccc(C(=O)CCN[C@@H](C)[C@H](O)c2ccccc2)c1 as the compound, how does the Potency read?
Answer: The Potency was 1.55 µM (active).

Question: For C#CC(O)(C=CCl)CC (stereo unspecified), which Potency is on record?
Answer: The Potency was “inactive”.

Question: For CCN[C@@H](C)Cc1ccccc1, which Potency is on record?
Answer: The Potency was 6.28 µM (active).

Question: With CC(C)(C)NCC(O)c1cc(Cl)c(N)c(C(F)(F)F)c1 (stereo unspecified) as the compound, how does the Potency read?
Answer: The Potency was 15.5 µM (active).

Question: Which Potency does the source give for CC(C)NC(C)C here?
Answer: Its Potency is “inactive”.

Question: With COc1cc(OC)c(OC)cc1C=O as the compound, how does the Potency read?
Answer: The Potency was “inactive”.

Question: With O=C(O)c1ccc(=O)[nH]c1 as the compound, how does the Potency read?
Answer: Its Potency is “inactive”.

Question: With CC(=O)OCC1=C(C(=O)O)N2C(=O)[C@@H](N)[C@H]2SC1 as the compound, how does the Potency read?
Answer: The Potency was 5.35 µM (active).

Question: For CCC1(CC)C(=O)C=CNC1=O, which Potency is on record?
Answer: Its Potency is “inactive”.

Question: With c1ccc(CN2CCNCC2)cc1 as the compound, how does the Potency read?
Answer: Its Potency is 30.6 µM (active).

Question: For Clc1ccccc1N1CCNCC1, which Potency is on record?
Answer: The Potency was 13.8 µM (active).

Question: Which Potency does the source give for Oc1ccc(Cl)cc1 here?
Answer: The Potency was “inactive”.

Question: For O=c1c(C2CC(c3ccc(-c4ccc(Br)cc4)cc3)Cc3ccccc32)c(O)sc2ccccc12 (stereo unspecified), which Potency is on record?
Answer: Its Potency is “inactive”.

Question: Which Potency does the source give for Nc1ccccc1C(=O)O here?
Answer: Its Potency is “inactive”.

Question: With Nc1ccc([As](=O)(O)O)cc1 as the compound, how does the Potency read?
Answer: The Potency was “inactive”.

Question: With CNCC(=O)c1ccc(O)c(O)c1 as the compound, how does the Potency read?
Answer: The Potency was “inactive”.

Question: Which Potency does the source give for CC[N+]1(CC)CCC(OC(=O)C(O)(c2ccccc2)c2ccccc2)C1 (stereo unspecified) here?
Answer: Its Potency is 12.9 µM (active).

Question: For COc1ccc2c3c1O[C@H]1[C@H](O)CC[C@H]4[C@@H](C2)N(C)CC[C@@]341, which Potency is on record?
Answer: The Potency was “inactive”.

Question: With COC(=O)[C@@H](N)CCCN/C(N)=N/[N+](=O)[O-] as the compound, how does the Potency read?
Answer: Its Potency is “inactive”.

Question: With c1ccc(N2CCNCC2)cc1 as the compound, how does the Potency read?
Answer: Its Potency is “inactive”.

Question: For C[C@]12CC[C@H]3[C@@H](CC[C@@]45O[C@H]4C(O)=C(C#N)C[C@]35C)[C@H]1CC[C@H]2O, which Potency is on record?
Answer: The Potency was “inactive”.

Question: For C=CCC1([C@H](C)CCC)C(=O)NC(=O)NC1=O, which Potency is on record?
Answer: The Potency was “inactive”.

Question: With O=[N+]([O-])O[C@H]1CO[C@H]2[C@@H]1OC[C@H]2O[N+](=O)[O-] as the compound, how does the Potency read?
Answer: Its Potency is “inactive”.

Question: With C[C@H]1[C@@H]2Cc3ccc(O)cc3[C@@]1(C)CCN2C as the compound, how does the Potency read?
Answer: The Potency was 107 µM (active).

Question: For C[C@H](N)C(=O)c1ccccc1, which Potency is on record?
Answer: The Potency was 42.2 µM (active).

Question: For CC(=O)NC1CCSC1=O (stereo unspecified), which Potency is on record?
Answer: The Potency was “inactive”.

Question: Which Potency does the source give for CC(=O)C1CCOC1=O (stereo unspecified) here?
Answer: Its Potency is “inactive”.

target: Cytochrome P450 3A4 (Homo sapiens) (UniProt P08684); test: Cytochrome P450 family 3 subfamily A member 4 (CYP3A4) small molecule antagonists: luciferase qHTS assay (AID 1645841); details: P450-Glo CYP3A4 enzyme assay, luciferin luminescence; series mostly up to 57.4 µM; note: nearly all actives have a fitted effect of over 45% in size
Procedure, shortened: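 P450-Glo CYP3A4 enzyme with proluciferin substrate preincubated 10 min with compound at room temperature, then NADPH regeneration 1 h. Luciferin detection reagent added for 20 min; luminescence recorded. Ketoconazole positive control.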

Chain of Cytochrome P450 3A4 (Homo sapiens) (P08684 whole entry, looked up): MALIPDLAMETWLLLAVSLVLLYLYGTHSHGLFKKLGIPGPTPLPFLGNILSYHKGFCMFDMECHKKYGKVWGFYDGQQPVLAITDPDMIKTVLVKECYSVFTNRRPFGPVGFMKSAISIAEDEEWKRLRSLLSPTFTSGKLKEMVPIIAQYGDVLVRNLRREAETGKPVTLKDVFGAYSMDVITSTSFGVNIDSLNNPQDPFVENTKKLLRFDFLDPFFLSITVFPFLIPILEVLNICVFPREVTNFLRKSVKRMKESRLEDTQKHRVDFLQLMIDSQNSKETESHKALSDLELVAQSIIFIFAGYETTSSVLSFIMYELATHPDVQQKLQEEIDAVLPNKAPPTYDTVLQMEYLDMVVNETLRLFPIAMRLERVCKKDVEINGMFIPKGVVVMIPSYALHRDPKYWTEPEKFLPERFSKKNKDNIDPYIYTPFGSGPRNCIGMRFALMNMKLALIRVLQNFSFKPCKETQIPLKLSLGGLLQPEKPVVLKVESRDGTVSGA

Question: With Clc1ccccc1N1CCNCC1 as the compound, how does the Potency read?
Answer: The Potency was “inactive”.

Question: Which Potency does the source give for Nc1ccc([As](=O)(O)O)cc1 here?
Answer: Its Potency is “inactive”.

Question: For O=[N+]([O-])O[C@H]1CO[C@H]2[C@@H]1OC[C@H]2O[N+](=O)[O-], which Potency is on record?
Answer: The Potency was “inactive”.

target: Cytochrome P450 2C9 (Homo sapiens) (UniProt P11712); test: Cytochrome P450 family 2 subfamily C member 9 (CYP2C9) small molecule antagonists: luciferase biochemical (cell-free) qHTS assay (AID 1645842); details: P450-Glo CYP2C9 enzyme assay, luciferin luminescence; series mostly up to 57.4 µM; note: nearly all actives have a fitted effect of over 55% in size; note: potency is the fitted concentration of half-maximal effect
Procedure, shortened: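 Luminescence, after 20 min with luciferin detection reagent, reflected CYP2C9 turnover during a 1 h NADPH-driven reaction at 37C. Enzyme-substrate mix contained 0.4% bovine serum albumin and was preincubated with compound 10 min at room temperature.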

Chain of Cytochrome P450 2C9 (Homo sapiens) (P11712 whole entry, looked up): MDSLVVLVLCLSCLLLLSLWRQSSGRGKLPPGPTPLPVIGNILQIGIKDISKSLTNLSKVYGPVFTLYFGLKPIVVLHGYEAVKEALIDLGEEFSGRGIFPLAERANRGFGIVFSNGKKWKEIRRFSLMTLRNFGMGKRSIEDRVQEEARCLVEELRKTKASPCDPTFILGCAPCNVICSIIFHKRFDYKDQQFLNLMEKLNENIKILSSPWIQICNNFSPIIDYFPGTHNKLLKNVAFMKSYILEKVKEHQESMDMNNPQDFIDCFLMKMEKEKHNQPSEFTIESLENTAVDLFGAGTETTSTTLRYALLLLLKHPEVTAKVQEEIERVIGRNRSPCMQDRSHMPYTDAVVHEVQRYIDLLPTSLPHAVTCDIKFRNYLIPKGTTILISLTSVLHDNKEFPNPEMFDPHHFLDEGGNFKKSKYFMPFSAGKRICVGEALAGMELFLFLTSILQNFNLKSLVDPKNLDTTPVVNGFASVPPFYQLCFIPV

Question: With CC(Cc1ccccc1)NCCn1cnc2c1c(=O)n(C)c(=O)n2C (stereo unspecified) as the compound, how does the Potency read?
Answer: The Potency was “inactive”.

Question: With CC(C)(N)Cc1ccccc1Cl as the compound, how does the Potency read?
Answer: The Potency was “inactive”.

Question: For COc1cc(CC(C)N)cc(OC)c1OC (stereo unspecified), which Potency is on record?
Answer: Its Potency is “inactive”.

Question: With CN1CC[C@]23c4c5ccc(O)c4O[C@H]2[C@@H](O)CC[C@H]3[C@H]1C5 as the compound, how does the Potency read?
Answer: The Potency was “inactive”.

Question: For COc1cccc(C(=O)CCN[C@@H](C)[C@H](O)c2ccccc2)c1, which Potency is on record?
Answer: Its Potency is 30.9 µM (active).

Question: For C#CC(O)(C=CCl)CC (stereo unspecified), which Potency is on record?
Answer: The Potency was “inactive”.

Question: Which Potency does the source give for CCN[C@@H](C)Cc1ccccc1 here?
Answer: Its Potency is “inactive”.

Question: Which Potency does the source give for CC(C)(C)NCC(O)c1cc(Cl)c(N)c(C(F)(F)F)c1 (stereo unspecified) here?
Answer: Its Potency is “inactive”.

Question: Which Potency does the source give for CC(C)NC(C)C here?
Answer: Its Potency is “inactive”.

Question: With O=C(Nc1ccc(Br)cc1)c1cc(Br)cc(Br)c1O as the compound, how does the Potency read?
Answer: Its Potency is 3.47 µM (active).

Question: With COc1cc(OC)c(OC)cc1C=O as the compound, how does the Potency read?
Answer: The Potency was “inactive”.

Question: Which Potency does the source give for COc1ccc2c(c1OC)C(=O)O[C@H]2[C@@H]1c2cc3c(cc2CCN1C)OCO3 here?
Answer: Its Potency is 4.9 µM (active).

Question: Which Potency does the source give for NC(=O)CS(=O)C(c1ccccc1)c1ccccc1 (stereo unspecified) here?
Answer: The Potency was “inactive”.

Question: For O=C(O)c1ccc(=O)[nH]c1, which Potency is on record?
Answer: The Potency was “inactive”.

Question: For CC(=O)OCC1=C(C(=O)O)N2C(=O)[C@@H](N)[C@H]2SC1, which Potency is on record?
Answer: The Potency was “inactive”.

Question: For c1ccc(CN2CCNCC2)cc1, which Potency is on record?
Answer: The Potency was “inactive”.

Question: Which Potency does the source give for Clc1ccccc1N1CCNCC1 here?
Answer: The Potency was “inactive”.

Question: Which Potency does the source give for C=CCC1(C(C)CC)C(=O)NC(=O)NC1=O (stereo unspecified) here?
Answer: Its Potency is “inactive”.

Question: With Oc1ccc(Cl)cc1 as the compound, how does the Potency read?
Answer: Its Potency is “inactive”.

Question: Which Potency does the source give for O=c1c(C2CC(c3ccc(-c4ccc(Br)cc4)cc3)Cc3ccccc32)c(O)sc2ccccc12 (stereo unspecified) here?
Answer: The Potency was 9.77 µM (active).

Question: Which Potency does the source give for Nc1ccccc1C(=O)O here?
Answer: Its Potency is “inactive”.

Question: For Nc1ccc([As](=O)(O)O)cc1, which Potency is on record?
Answer: Its Potency is “inactive”.

Question: Which Potency does the source give for CNCC(=O)c1ccc(O)c(O)c1 here?
Answer: The Potency was “inactive”.

Question: Which Potency does the source give for CC[N+]1(CC)CCC(OC(=O)C(O)(c2ccccc2)c2ccccc2)C1 (stereo unspecified) here?
Answer: Its Potency is “inactive”.

Question: For COc1ccc2c3c1O[C@H]1[C@H](O)CC[C@H]4[C@@H](C2)N(C)CC[C@@]341, which Potency is on record?
Answer: The Potency was “inactive”.

Question: Which Potency does the source give for c1ccc(N2CCNCC2)cc1 here?
Answer: Its Potency is “inactive”.

Question: For C[C@]12CC[C@H]3[C@@H](CC[C@@]45O[C@H]4C(O)=C(C#N)C[C@]35C)[C@H]1CC[C@H]2O, which Potency is on record?
Answer: Its Potency is “inactive”.

Question: For C=CCC1([C@H](C)CCC)C(=O)NC(=O)NC1=O, which Potency is on record?
Answer: The Potency was “inactive”.

Question: For O=[N+]([O-])O[C@H]1CO[C@H]2[C@@H]1OC[C@H]2O[N+](=O)[O-], which Potency is on record?
Answer: Its Potency is “inactive”.

Question: With C[C@H]1[C@@H]2Cc3ccc(O)cc3[C@@]1(C)CCN2C as the compound, how does the Potency read?
Answer: The Potency was “inactive”.

Question: With CC(=O)C1CCOC1=O (stereo unspecified) as the compound, how does the Potency read?
Answer: Its Potency is “inactive”.

tested on: not listed separately; test: Cytotoxicity counterscreen for inhibitors of SARS-CoV-2 cell entry (AID 1645845; calls by dose curve; note: nearly all actives have a fitted effect of over 50% in size); details: cell viability (SARS-CoV-2 entry assay cells); series mostly up to 57.1 µM
Procedure, shortened: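 HEK293-ACE2 cells (Expi293F stably expressing human ACE2) seeded overnight, then compound for 1 h plus 48 h at 37C. Viability as ATP content by luminescence; normalized to wells with cells and media-only wells.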

Question: Which Potency does the source give for COc1cccc(C(=O)CCN[C@@H](C)[C@H](O)c2ccccc2)c1 here?
Answer: Its Potency is “inactive”.

Question: Which Potency does the source give for C#CC(O)(C=CCl)CC (stereo unspecified) here?
Answer: The Potency was “inactive”.

Question: With CC(C)(C)NCC(O)c1cc(Cl)c(N)c(C(F)(F)F)c1 (stereo unspecified) as the compound, how does the Potency read?
Answer: Its Potency is “inactive”.

Question: With CC(C)NC(C)C as the compound, how does the Potency read?
Answer: The Potency was “inactive”.

Question: Which Potency does the source give for O=C(Nc1ccc(Br)cc1)c1cc(Br)cc(Br)c1O here?
Answer: Its Potency is “inactive”.

Question: For COc1ccc2c(c1OC)C(=O)O[C@H]2[C@@H]1c2cc3c(cc2CCN1C)OCO3, which Potency is on record?
Answer: The Potency was “inactive”.

Question: For C[C@](O)(CS(=O)(=O)c1ccc(F)cc1)C(=O)Nc1ccc(C#N)c(C(F)(F)F)c1, which Potency is on record?
Answer: Its Potency is “inactive”.

Question: For C=CCC1(C(C)CC)C(=O)NC(=O)NC1=O (stereo unspecified), which Potency is on record?
Answer: Its Potency is “inactive”.

Question: For Oc1ccc(Cl)cc1, which Potency is on record?
Answer: Its Potency is “inactive”.

Question: For Nc1ccc([As](=O)(O)O)cc1, which Potency is on record?
Answer: Its Potency is “inactive”.

Question: For C[C@]12CC[C@H]3[C@@H](CC[C@@]45O[C@H]4C(O)=C(C#N)C[C@]35C)[C@H]1CC[C@H]2O, which Potency is on record?
Answer: The Potency was “inactive”.

Question: Which Potency does the source give for O=[N+]([O-])O[C@H]1CO[C@H]2[C@@H]1OC[C@H]2O[N+](=O)[O-] here?
Answer: The Potency was “inactive”.
